# According to PubChem BioAssay (Tox21):
# Inconclusive results are not listed. Activity calls are given as the source filed them. The call rests on the fitted dose curve; in most records, active means well fitted inhibition curve with a large enough effect in the repeat runs; inconclusive means weak or mixed curves, or effect the other way; inactive means no such curve, though single readings can be large or run the other way.
# Target: Nuclear receptor ROR-gamma (Homo sapiens) (UniProt P51449)
# Test: qHTS assay to identify small molecule antagonists of the retinoid-related orphan receptor gamma (ROR-gamma) signaling pathway (AID 1159521; further: top concentration of the series differs between compounds; nearly all actives have a fitted effect of over 50% in size)
# Conditions: Tet-on RORgamma CHO cells, RORE-luciferase, 16 h; series mostly up to 92.4 µM; activity change, negative = inhibition: at the top concentration
# Excerpt: U.S. Tox21 Program National Center for Advancing Translational Sciences [NCATS] NIH Chemical Genomics Center [NCGC] U.S. Environmental Protection Agency [EPA] National Institutes of Environmental Health Sciences [NIEHS] National Toxicology Program [NTP] U.S. Food and Drug Administration [FDA] Tox21 Assay Overview: Nuclear steroid hormone receptors are involved in many biological processes including inflammatory responses, cell proliferation, and apoptosis. Environmental factors or compounds disrupting these nuclear receptor pathways and gene expression may promote susceptibility to immunotoxicants and autoimmune diseases. One important group of these expression factors are the retinoid-related orphan receptors. To assess compounds that may interfere with the retinoid-related orphan receptor gamma (ROR-gamma) transcription factor, a cell-based luciferase assay was used. The CHO cell-based assay utilizes a TET-inducible ROR expression factor and ROR response element-LUC reporter gene. Reporter gene activity was induced using Doxycycline Hyclate and measured after 16 hr incubation. Tet-on ROR gamma CHO cells were used to screen against the Tox21 10K compound library for ROR gamma antagonists by quantification of decreased reporter gene activity in terms of decreased luminescence.
# Tox21 Assay Protocol Summary: Tet-on ROR gamma CHO cells were dispensed at 1,000 cells in 4 uL of culture medium per well into white wall/solid bottom 1536-well plates using a Multidrop Combi (Thermo Scientific, Waltham, MA) dispenser. Following incubation at 37 C and 5% CO2 for 4 hr, 23 nL of compounds dissolved in DMSO, positive controls or DMSO only were transferred by a Pintool station (Kalypsys, San Diego, CA) and after 2 hr incubation at 37 C, one ul of 1 uM (final concentration) of Doxycycline Hyclate was added to all the wells by using a Flying Reagent Dispenser (FRD) (Aurora Discovery, San Diego, CA). After 16 hr incubation at 37 C and 5% CO2, 5 uL of ONE-Glo reagent (Promega Corporation, Madison, WI) was added to each assay plate using FRD. After 30 min incubation at room temperature, luminescence was quantified on a ViewLux plate reader (Perkin Elmer, Waltham, MA).
# On the % scale 0 is the no-effect control and ±100 the full control effect.
row,SMILES,"activity change, negative = inhibition"
1,CN(C1CCCCC1)S(=O)(=O)c1ccccc1N,1.92% (inactive)
2,CCCCCCCCCCCCCC(=O)OC,33.8% (inactive)
3,O=[Si]=O,7.22% (inactive)
4,CC(C)C(=O)c1ccccc1,3.18% (inactive)
5,C=CCOc1c(Br)cc(Br)cc1Br,3.48% (inactive)
6,CCCC(C)CC (stereo not given),9.14% (inactive)
7,CO[Si](CCCCl)(OC)OC,-4.38% (inactive)
8,O=S1(=O)CCCC1,45.4% (inactive)
9,CC(=O)/C=C/c1ccco1,-0.37% (inactive)
10,C=COCCOCCOC=C,3.33% (inactive)
11,NC(=O)NNC(N)=O,7.08% (inactive)
12,C1=C\CC/C=C\CC/1,-12.2% (inactive)
13,CCCOCCOCCOCCO,6.42% (inactive)
14,CCNC(=O)/C=C/c1cccc(Br)c1,56.6% [at 42.5 µM] (inactive)
15,O=C(CN1CCN(Cc2ccc3c(c2)OCO3)CC1)N1c2ccccc2Sc2ccccc21,-19% [at 42.5 µM] (inactive)
16,CC(C)(c1ccc(Oc2ccc3c(c2)C(=O)OC3=O)cc1)c1ccc(Oc2ccc3c(c2)C(=O)OC3=O)cc1,17.2% (inactive)
17,Nc1c(NC/C=C\COc2cc(CN3CCCCC3)ccn2)c(=O)c1=O,-0.0898% [at 19 µM] (inactive)
18,CC(C)(C)NCCO,-6.17% (inactive)
19,CC(Cl)COP(=O)(OCC(C)Cl)OCC(C)Cl (stereo not given),-1.93% (inactive)
20,CC(=O)OC(C(=O)c1ccccc1)c1ccccc1 (stereo not given),-6.23% (inactive)

row,SMILES,"activity change, negative = inhibition"
1,CCCCCCCCC(=O)OCC,0.946% (inactive)
2,CCCOC(=O)CCCCC(=O)OCCC,-1.97% (inactive)
3,CCOC(=O)CC(CC(=O)OCC)(OC(C)=O)C(=O)OCC,24.6% (inactive)
4,C[C@H](CCC(=O)NCC(=O)O)[C@H]1CC[C@H]2[C@@H]3[C@H](O)C[C@@H]4C[C@H](O)CC[C@]4(C)[C@H]3C[C@H](O)[C@]12C,-15.3% (inactive)
5,CC(=O)c1ccc(OCC(=O)N2CCCCC2)cc1,155% [at 42.5 µM] (inactive)
6,CCCCCC1Nc2cc(C(F)(F)F)c(S(N)(=O)=O)cc2S(=O)(=O)N1 (stereo not given),34.5% [at 42.5 µM] (inactive)
7,CC(C)CCC(=O)CCC(C)C,-3.82% (inactive)
8,Nc1ccc(C(=O)OCC(O)CO)cc1 (stereo not given),48.6% [at 42.5 µM] (inactive)
9,CCC(C)(CCC(C)C)C(=O)[O-].CCC(C)(CCC(C)C)C(=O)[O-].[Zn+2] (stereo not given),2.52% (inactive)
10,CCCCCCCCCCCCC,-7.16% (inactive)
11,CCCCCN(CCCOC)C(=O)C(CCC(=O)O)NC(=O)c1ccc(Cl)c(Cl)c1 (stereo not given),38.8% [at 42.5 µM] (inactive)
12,C=C(C)C(=O)OC1CC(C)CC(C)(C)C1 (stereo not given),0.93% (inactive)
13,COc1cccc2sc(N)nc12,95% (inactive)
14,O=c1cc(O)c(Cl)c[nH]1,-1.19% [at 42.5 µM] (inactive)
15,NCCc1ccn[nH]1,19.2% [at 42.5 µM] (inactive)
16,CCCCC(=O)N(C)C,-14.8% (inactive)
17,C=CCCCCCCCCCCC,-1.42% [at 8.39 µM] (inactive)
18,O=c1[nH]c(=O)c2[nH]c(=O)[nH]c2[nH]1,25.7% [at 8.39 µM] (inactive)
19,NS(=O)(=O)c1cc2c(cc1Cl)NC(C(Cl)Cl)NS2(=O)=O (stereo not given),29.6% [at 42.5 µM] (inactive)
20,O=C(Nc1cccc(C2=NCCN2)c1)Nc1cccc(C2=NCCN2)c1,-4.66% [at 19 µM] (inactive)
